Targets with a hit are over-represented here; the source holds about 8,800 in all. About 0.5% of all pairs of compound and target were hits.
Key:
Test in all cases: log2 fold change, soluble protein after heating vs DMSO (PISA); higher = thermal stabilisation; K562 lysate, 10 uM; active = over 0.2 and 3.5 SD of the protein, either way, in both replicates (recomputed)
erlotinib = compound: C#Cc1cccc(Nc2ncnc3cc(OCCOC)c(OCCOC)cc23)c1 [erlotinib]
In short: (§1)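 A 30 min treatment with 10 μM compound was applied to crude K562 extract at 1 mg/mL protein in PBS pH 7.4 with 1 mM MgCl2. Heating for 3 min spanned 48°C-58°C, after which aliquots were pooled, adjusted to 0.5% NP-40 at 4°C and spun at 21,000xg for 90 min. TMTpro 16plex LC-MS/MS of the supernatant, with channel sums equalised, gave values recorded as log-two fold change in thermal stability against solvent controls, from duplicates.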

[1] = compound: C/C(=N\NC(=O)C1=CC(=CC=C1)S(=O)(=O)N2CCOCC2)/C3=C(C=CC(=C3)Cl)O
In short: as §1

[2] = compound: C1=CC(=CC=C1C2=NC3=C(N2)C=C(C=C3)C(=O)N)OC4=CC=C(C=C4)Cl
In short: as §1

[3] = compound: C1=CC2=C(C=CC(=C2)/C=C\3/C(=O)NC(=NCC4=CC=CS4)S3)N=C1
In short: as §1

[4] = compound: C1=CC2=NC=CN=C2C=C1/C=C/3\C(=O)NC(=O)S3
In short: as §1

[5] = compound: C1=CC=C(C=C1)C2=NC(=C(N2)C3=CC=NC=C3)C4=CC(=C(C=C4)Cl)O
In short: as §1

[6] = compound: C1=CC=C2C(=C1)C3=NNC4=CC=CC(=C43)C2=O
In short: as §1

[7] = compound: C1CCN(C1)C(=O)NC2=CC=CC(=C2)NC3=NC=C(C(=N3)NCCC4=CN=CN4)Br
In short: as §1

[8] = compound: C1CN(CCC1(CC2=CC=C(C=C2)Cl)N)C3=NC=NC4=C3C=CN4
In short: as §1

IRAK-1-4 Inhibitor I = compound: C1COCCN1CCN2C3=CC=CC=C3N=C2NC(=O)C4=CC(=CC=C4)[N+](=O)[O-] [IRAK-1-4 Inhibitor I]
In short: as §1

ibrutinib = compound: C=CC(=O)N1CCC[C@@H](n2nc(-c3ccc(Oc4ccccc4)cc3)c3c(N)ncnc32)C1 [ibrutinib]
In short: as §1

[9] = compound: CC(=O)c1cnc2ccc(-c3cc(Cl)c(O)c(Cl)c3)nc2c1N[C@H]1CC[C@H](CN(C)C)CC1
In short: as §1

ralimetinib = compound: CC(C)(C)Cn1c(N)nc2ccc(-c3[nH]c(C(C)(C)C)nc3-c3ccc(F)cc3)nc21 [ralimetinib]
In short: as §1

[10] = compound: CC(C)(O)CC(=O)NCCn1ccc2ncnc(Nc3ccc(Oc4cccc(C(F)(F)F)c4)c(Cl)c3)c21
In short: as §1

[11] = compound: CC(C)C1=C2N=C(C=C(N2N=C1)NCC3=CC=CC=C3)NCCCCCCN
In short: as §1

[12] = compound: CC1=C(C(CC(=O)N1)C2=CC=C(C=C2)C(F)(F)F)C(=O)NC3=C(C=C4C(=C3)C=NN4)F
In short: as §1

[13] = compound: CC1=C(C2=C(C=C1)C(=O)C3=CC=CC=C3N2CCCN)C
In short: as §1

[14] = compound: CC1=C(C=C(C=C1)NC(=O)C2=CC(=CC=C2)C(C)(C)C#N)NC3=CC4=C(C=C3)N=CN(C4=O)C
In short: as §1

[15] = compound: CC1=C(C=C(C=C1)NC(=O)C2=CC(=CC=C2)N(C)C)NC(=O)C3=CC=C(C=C3)O
In short: as §1

[16] = compound: CC1=CC=C(C=C1)SC2=C3C=C(SC3=CN=C2)C(=O)N
In short: as §1

Measured: log2 fold change

FAU (UniProt E9PR30)
inactive: erlotinib -0.026 | [1] -1.8 | [2] -0.059 | [3] -0.048 | [4] 0.016 | [5] -0.016 | [6] 0 | [7] 0.011 | [8] -0.021 | IRAK-1-4 Inhibitor I 0.053 | ibrutinib -0.018 | [9] 0.012 | ralimetinib -0.01 | [10] -0.018 | [11] -0.122 | [12] -0.034 | [13] -0.015 | [14] 0.029 | [15] -0.003 | [16] 0.027

ENO2 (UniProt P09104)
UniProt P09104, sequence (P09104 whole entry, looked up): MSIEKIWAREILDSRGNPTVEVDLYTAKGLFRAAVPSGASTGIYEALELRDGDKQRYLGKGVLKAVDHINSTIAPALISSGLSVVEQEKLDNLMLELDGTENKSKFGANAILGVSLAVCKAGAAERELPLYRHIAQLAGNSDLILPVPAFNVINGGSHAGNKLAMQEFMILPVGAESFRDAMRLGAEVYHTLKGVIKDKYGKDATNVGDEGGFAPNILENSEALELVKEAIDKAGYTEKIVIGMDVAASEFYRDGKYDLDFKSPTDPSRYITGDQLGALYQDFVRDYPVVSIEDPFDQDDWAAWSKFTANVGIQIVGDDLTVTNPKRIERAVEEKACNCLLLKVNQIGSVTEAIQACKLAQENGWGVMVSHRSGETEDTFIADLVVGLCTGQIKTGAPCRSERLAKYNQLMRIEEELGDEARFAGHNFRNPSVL
inactive: erlotinib 0.013 | [1] 0.013 | [2] 0.03 | [3] -0.037 | [4] 0.056 | [5] -0.091 | [6] 0.024 | [7] 0.005 | [8] -0.02 | IRAK-1-4 Inhibitor I -0.036 | ibrutinib -0.008 | [9] -0.014 | ralimetinib 0.031 | [10] -0.051 | [11] -0.007 | [12] -0.013 | [13] -0.029 | [14] 0.035 | [15] 0.032 | [16] 0.011

EPB41, A0A2R8Y6D0
inactive: erlotinib 0.134 | [1] 0.064 | [2] -0.187 | [3] -0.012 | [4] -0.004 | [5] 0.066 | [6] -0.004 | [7] -0.042 | [8] 0.054 | IRAK-1-4 Inhibitor I -0.071 | ibrutinib 0.04 | [9] 0.007 | ralimetinib 0.171 | [10] 0.094 | [11] -0.061 | [12] -0.012 | [13] 0 | [14] -0.065 | [15] 0.078 | [16] -0.02

GCDH (UniProt Q92947)
UniProt Q92947, sequence (Q92947 whole entry, looked up): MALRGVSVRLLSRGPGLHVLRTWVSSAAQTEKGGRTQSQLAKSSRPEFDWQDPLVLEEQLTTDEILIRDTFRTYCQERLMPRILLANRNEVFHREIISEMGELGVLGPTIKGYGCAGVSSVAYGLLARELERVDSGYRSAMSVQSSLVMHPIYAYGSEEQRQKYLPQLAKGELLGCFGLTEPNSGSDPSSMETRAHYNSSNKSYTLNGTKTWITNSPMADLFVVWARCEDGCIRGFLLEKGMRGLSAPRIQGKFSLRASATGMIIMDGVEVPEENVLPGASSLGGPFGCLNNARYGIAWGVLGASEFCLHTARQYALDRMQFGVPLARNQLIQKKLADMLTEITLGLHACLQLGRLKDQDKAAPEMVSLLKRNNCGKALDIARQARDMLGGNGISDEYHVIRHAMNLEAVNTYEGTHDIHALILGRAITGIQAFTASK
inactive: erlotinib -0.038 | [1] 0.1 | [2] -0.023 | [3] 0.051 | [4] 0.089 | [5] -0.027 | [6] 0.009 | [7] 0 | [8] 0 | IRAK-1-4 Inhibitor I 0.011 | ibrutinib -0.046 | [9] 0.028 | ralimetinib -0.04 | [10] 0.014 | [11] -0.051 | [12] 0.069 | [13] -0.019 | [14] 0.086 | [15] -0.017 | [16] -0.03

DYNC1I2 isoform 2 (UniProt Q13409)
UniProt Q13409, sequence (Q13409 whole entry, looked up): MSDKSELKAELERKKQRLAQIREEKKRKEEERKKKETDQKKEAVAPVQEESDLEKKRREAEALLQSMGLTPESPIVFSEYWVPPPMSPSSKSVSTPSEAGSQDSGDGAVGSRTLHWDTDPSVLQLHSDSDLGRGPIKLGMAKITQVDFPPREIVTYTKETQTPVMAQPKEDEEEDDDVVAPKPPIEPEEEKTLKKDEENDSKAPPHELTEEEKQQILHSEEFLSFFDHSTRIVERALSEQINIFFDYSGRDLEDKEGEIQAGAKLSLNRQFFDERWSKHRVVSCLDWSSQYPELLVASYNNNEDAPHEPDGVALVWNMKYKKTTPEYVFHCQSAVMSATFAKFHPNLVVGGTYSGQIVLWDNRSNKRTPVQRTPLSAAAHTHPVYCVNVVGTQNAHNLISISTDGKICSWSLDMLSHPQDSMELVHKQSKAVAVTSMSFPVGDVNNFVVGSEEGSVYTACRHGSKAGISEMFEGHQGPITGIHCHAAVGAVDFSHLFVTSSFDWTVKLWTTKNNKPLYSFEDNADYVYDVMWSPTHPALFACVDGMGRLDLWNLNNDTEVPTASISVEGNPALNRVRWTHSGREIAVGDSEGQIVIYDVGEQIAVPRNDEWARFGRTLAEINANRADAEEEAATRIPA
inactive: erlotinib -0.012 | [1] -0.032 | [2] 0.108 | [3] -0.088 | [4] -0.127 | [5] -0.002 | [6] 0.055 | [7] 0.005 | [8] -0.006 | IRAK-1-4 Inhibitor I 0.01 | ibrutinib -0.101 | [9] -0.032 | ralimetinib -0.04 | [10] -0.032 | [11] -0.017 | [13] 0.083 | [14] -0.019 | [15] -0.047 | [16] 0.012

EXOC1 (UniProt Q9NV70)
UniProt Q9NV70, sequence (Q9NV70 whole entry, looked up): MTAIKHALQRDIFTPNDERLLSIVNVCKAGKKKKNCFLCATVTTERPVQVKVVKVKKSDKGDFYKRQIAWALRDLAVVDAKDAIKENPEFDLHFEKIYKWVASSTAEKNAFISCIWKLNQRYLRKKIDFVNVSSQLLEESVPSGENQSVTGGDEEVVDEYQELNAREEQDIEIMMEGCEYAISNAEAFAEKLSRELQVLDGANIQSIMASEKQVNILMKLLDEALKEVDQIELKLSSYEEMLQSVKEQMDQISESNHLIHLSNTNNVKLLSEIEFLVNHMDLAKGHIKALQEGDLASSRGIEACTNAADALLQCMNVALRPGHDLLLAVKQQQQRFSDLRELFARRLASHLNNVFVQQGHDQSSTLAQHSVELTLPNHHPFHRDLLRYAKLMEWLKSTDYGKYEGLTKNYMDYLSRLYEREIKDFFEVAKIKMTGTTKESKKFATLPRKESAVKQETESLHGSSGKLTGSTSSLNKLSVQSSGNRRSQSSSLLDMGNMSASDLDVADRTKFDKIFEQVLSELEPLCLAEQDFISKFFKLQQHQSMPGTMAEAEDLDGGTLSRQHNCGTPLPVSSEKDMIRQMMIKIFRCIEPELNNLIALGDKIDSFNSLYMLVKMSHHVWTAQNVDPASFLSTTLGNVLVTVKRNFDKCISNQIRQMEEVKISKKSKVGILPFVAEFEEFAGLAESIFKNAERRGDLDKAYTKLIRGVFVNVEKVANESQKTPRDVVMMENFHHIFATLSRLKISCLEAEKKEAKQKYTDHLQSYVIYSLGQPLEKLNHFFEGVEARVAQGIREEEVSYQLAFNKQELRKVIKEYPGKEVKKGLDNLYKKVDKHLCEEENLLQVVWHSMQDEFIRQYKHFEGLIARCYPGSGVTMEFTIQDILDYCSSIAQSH
inactive: erlotinib 0.05 | [1] -0.005 | [2] -0.047 | [3] -0.009 | [4] 0.074 | [5] -0.035 | [6] -0.043 | [7] 0.014 | [8] -0.016 | IRAK-1-4 Inhibitor I -0.011 | ibrutinib -0.043 | [9] 0.012 | ralimetinib 0.04 | [10] -0.004 | [11] -0.023 | [12] -0.022 | [13] 0.016 | [14] -0.026 | [15] 0.032 | [16] -0.011

DYRK1A (UniProt Q13627)
inactive: erlotinib -0.061 | [1] -0.057 | [2] -0.004 | [3] 0.186 | [4] 0.175 | [5] 0.016 | [6] 0.084 | [7] -0.008 | [8] -0.034 | IRAK-1-4 Inhibitor I -0.046 | ibrutinib -0.019 | ralimetinib -0.003 | [10] 0.011 | [11] 0.01 | [12] 0.007 | [13] 0.005 | [14] -0.007 | [15] -0.024 | [16] 0.034
active: [9] 0.264

GAA (UniProt P10253)
inactive: erlotinib 0.077 | [1] 0.046 | [2] 0.054 | [3] -0.041 | [4] -0.005 | [5] 0.006 | [6] -0.208 | [7] 0.007 | [8] 0.092 | IRAK-1-4 Inhibitor I 0.025 | ibrutinib 0.013 | [9] -0.011 | ralimetinib 0.054 | [10] -0.133 | [11] 0.009 | [12] 0.142 | [14] 0.028 | [15] 0.036 | [16] -0.084

FDFT1 (UniProt P37268)
UniProt P37268, sequence (P37268 whole entry, looked up): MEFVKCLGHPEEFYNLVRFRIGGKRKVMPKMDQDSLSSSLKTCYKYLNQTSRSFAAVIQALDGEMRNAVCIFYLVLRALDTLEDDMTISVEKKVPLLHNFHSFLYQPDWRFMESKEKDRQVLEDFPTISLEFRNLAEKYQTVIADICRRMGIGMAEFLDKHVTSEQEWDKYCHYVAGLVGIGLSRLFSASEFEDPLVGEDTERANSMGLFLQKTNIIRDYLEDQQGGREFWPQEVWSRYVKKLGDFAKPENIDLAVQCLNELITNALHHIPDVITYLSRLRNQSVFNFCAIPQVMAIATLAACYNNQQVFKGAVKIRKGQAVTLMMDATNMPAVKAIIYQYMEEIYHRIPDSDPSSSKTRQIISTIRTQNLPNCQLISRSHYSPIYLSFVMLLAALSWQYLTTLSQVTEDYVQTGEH
inactive: erlotinib -0.002 | [1] -0.072 | [2] -0.038 | [3] 0.176 | [4] 0.001 | [5] 0.211 | [6] 0.115 | [7] 0.005 | [8] 0.024 | IRAK-1-4 Inhibitor I -0.014 | ibrutinib -0.004 | [9] -0.014 | ralimetinib -0.014 | [10] 0.018 | [11] 0.013 | [12] -0.034 | [13] -0.028 | [14] -0.02 | [15] 0.017 | [16] 0.012

GABPB1 isoform 3 (UniProt Q06547)
UniProt Q06547, sequence (Q06547 whole entry, looked up): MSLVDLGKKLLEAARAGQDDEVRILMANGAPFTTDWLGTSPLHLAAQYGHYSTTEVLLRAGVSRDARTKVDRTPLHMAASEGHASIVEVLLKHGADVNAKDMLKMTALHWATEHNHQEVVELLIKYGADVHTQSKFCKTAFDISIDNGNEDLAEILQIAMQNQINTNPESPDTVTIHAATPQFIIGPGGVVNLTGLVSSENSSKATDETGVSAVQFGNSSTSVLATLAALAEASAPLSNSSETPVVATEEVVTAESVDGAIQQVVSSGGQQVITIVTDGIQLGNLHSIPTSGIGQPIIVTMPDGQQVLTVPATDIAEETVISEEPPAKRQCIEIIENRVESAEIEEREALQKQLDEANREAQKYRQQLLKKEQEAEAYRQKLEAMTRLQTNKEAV
inactive: erlotinib -0.03 | [1] -0.042 | [2] -0.051 | [3] 0.016 | [4] 0.045 | [5] -0.048 | [6] -0.035 | [7] -0.032 | [8] 0.084 | IRAK-1-4 Inhibitor I 0.078 | ibrutinib 0.085 | [9] -0.027 | ralimetinib 0.043 | [10] -0.068 | [11] 0.121 | [13] 0.099 | [14] -0.051 | [15] -0.042 | [16] 0.03

EED, A0A5F9ZI63
inactive: erlotinib 0.019 | [1] 0.042 | [2] -0.033 | [3] 0.017 | [4] -0.019 | [5] -0.012 | [6] 0.003 | [7] 0.003 | [8] 0.023 | IRAK-1-4 Inhibitor I 0.021 | ibrutinib -0.026 | [9] -0.018 | ralimetinib 0.008 | [10] -0.039 | [11] -0.004 | [12] 0.036 | [13] -0.003 | [14] -0.016 | [15] 0.042 | [16] -0.008

EP300 (UniProt Q09472)
inactive: erlotinib 0.017 | [1] 0.011 | [2] -0.024 | [3] -0.017 | [4] 0.078 | [5] -0.015 | [6] -0.019 | [7] -0.033 | [8] 0 | IRAK-1-4 Inhibitor I -0.006 | ibrutinib 0.084 | [9] 0.117 | ralimetinib -0.026 | [10] -0.011 | [11] -0.07 | [12] 0.423 | [13] -0.011 | [14] -0.035 | [15] -0.025 | [16] -0.008

GALNT2 (UniProt Q10471)
UniProt Q10471, sequence (Q10471 whole entry, looked up): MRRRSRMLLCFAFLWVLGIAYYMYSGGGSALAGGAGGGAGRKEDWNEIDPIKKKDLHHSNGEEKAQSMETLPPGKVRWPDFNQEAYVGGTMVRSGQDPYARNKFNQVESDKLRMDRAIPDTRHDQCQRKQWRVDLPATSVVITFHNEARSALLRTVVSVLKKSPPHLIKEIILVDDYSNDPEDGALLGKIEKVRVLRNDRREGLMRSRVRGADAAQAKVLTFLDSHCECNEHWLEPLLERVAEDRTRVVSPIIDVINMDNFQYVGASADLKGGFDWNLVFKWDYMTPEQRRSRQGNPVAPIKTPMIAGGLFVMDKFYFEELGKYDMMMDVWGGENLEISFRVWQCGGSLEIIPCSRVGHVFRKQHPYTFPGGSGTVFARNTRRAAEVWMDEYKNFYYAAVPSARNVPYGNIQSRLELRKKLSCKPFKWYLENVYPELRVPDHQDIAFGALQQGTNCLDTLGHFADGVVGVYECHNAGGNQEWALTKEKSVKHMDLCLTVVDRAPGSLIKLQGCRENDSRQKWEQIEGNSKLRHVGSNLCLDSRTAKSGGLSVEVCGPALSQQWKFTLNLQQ
inactive: erlotinib -0.028 | [1] 0.005 | [2] -0.098 | [3] 0.054 | [4] -0.004 | [5] -0.04 | [6] -0.056 | [7] -0.045 | [8] 0.002 | IRAK-1-4 Inhibitor I -0.012 | ibrutinib -0.004 | [9] 0 | ralimetinib 0.006 | [10] 0.022 | [11] -0.005 | [12] 0.015 | [13] 0.031 | [14] -0.041 | [15] -0.012 | [16] -0.016

FYN (UniProt P06241)
UniProt P06241, sequence (P06241 whole entry, looked up): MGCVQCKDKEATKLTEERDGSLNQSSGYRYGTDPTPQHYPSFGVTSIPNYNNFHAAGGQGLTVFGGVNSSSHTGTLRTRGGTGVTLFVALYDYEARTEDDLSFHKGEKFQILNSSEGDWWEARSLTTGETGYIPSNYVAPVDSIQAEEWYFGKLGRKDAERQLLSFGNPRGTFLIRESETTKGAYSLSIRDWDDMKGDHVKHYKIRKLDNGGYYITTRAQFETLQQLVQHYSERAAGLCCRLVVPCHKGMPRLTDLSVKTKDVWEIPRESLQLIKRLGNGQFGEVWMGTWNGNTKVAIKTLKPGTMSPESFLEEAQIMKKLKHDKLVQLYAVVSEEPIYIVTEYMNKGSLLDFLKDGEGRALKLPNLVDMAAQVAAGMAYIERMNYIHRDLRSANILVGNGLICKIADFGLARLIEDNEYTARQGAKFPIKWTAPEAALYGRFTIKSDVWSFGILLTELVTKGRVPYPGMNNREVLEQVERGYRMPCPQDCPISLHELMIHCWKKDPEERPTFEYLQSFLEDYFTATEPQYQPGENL
inactive: erlotinib -0.028 | [1] 0.02 | [2] 0.025 | [3] 0.028 | [4] -0.062 | [5] 0.058 | [6] 0.092 | [7] 0.132 | [8] -0.018 | IRAK-1-4 Inhibitor I -0.145 | [9] 0.046 | ralimetinib 0.09 | [10] -0.13 | [11] 0.003 | [13] -0.042 | [14] -0.069 | [15] 0.052 | [16] 0.021
active: ibrutinib 0.79

EEF1A1P5 (UniProt Q5VTE0)
inactive: erlotinib 0.014 | [1] -0.054 | [2] 0.023 | [3] 0 | [4] 0.001 | [5] -0.01 | [6] -0.065 | [7] -0.048 | [8] 0.022 | IRAK-1-4 Inhibitor I 0.003 | ibrutinib -0.01 | [9] -0.007 | ralimetinib 0.001 | [10] -0.014 | [11] 0.032 | [12] 0.008 | [13] 0.019 | [14] -0.006 | [15] 0.012 | [16] -0.011

FBXO45 (UniProt P0C2W1)
UniProt P0C2W1, sequence (P0C2W1 whole entry, looked up): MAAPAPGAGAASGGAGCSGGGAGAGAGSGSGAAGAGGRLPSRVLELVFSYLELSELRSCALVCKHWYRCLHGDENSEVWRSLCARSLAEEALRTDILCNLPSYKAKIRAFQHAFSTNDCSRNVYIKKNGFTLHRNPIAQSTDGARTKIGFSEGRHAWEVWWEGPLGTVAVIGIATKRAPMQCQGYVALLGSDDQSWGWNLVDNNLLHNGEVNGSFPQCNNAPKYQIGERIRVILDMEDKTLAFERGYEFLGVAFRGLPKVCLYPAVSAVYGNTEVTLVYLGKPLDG
inactive: erlotinib 0.077 | [1] 0.016 | [2] -0.033 | [3] 0.092 | [4] -0.099 | [5] -0.126 | [6] -0.069 | [7] 0.018 | [8] 0.01 | IRAK-1-4 Inhibitor I -0.043 | ibrutinib 0.207 | [9] 0.075 | ralimetinib 0.173 | [10] 0.045 | [11] 0.043 | [12] 0.015 | [14] 0.064 | [15] 0.018 | [16] 0.081

From the supplement of paper PMC10849652
